Hit rate of the full screen: of about 360,000 compounds, about 2,600 (0.72%) were called active. The sample holds actives, similar compounds and a random draw of the others, so the mix is not that of the screen. Unmarked numbers belong to inactive results.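 The calls were made as follows: active = inhibition above its plate's cutoff, the mean inhibition of sample wells plus 3 SD (cut at about 27% in these data); inactive = the rest.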

These results are taken from PubChem BioAssay AID624125 (The Scripps Research Institute Molecular Screening Center, 2012).

Muscarinic acetylcholine receptor M4 (Homo sapiens), sequence (P08173 whole entry, looked up): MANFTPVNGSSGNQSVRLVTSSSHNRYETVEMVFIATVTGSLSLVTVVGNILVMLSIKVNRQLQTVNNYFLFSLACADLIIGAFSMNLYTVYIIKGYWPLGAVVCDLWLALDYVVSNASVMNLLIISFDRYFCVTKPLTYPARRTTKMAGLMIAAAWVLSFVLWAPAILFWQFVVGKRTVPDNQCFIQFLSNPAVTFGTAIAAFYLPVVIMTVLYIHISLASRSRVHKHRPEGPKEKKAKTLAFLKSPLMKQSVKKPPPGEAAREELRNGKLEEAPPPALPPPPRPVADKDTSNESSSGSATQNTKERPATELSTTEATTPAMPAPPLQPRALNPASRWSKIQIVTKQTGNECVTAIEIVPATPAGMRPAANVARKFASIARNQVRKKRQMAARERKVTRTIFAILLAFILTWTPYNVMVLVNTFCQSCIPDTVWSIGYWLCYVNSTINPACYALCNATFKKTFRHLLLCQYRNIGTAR

This experiment concerns the target Muscarinic acetylcholine receptor M4 (Homo sapiens) (UniProt P08173). The experiment is described as follows: CHRM4 blockers of acetylcholine calcium response – CHO cells, Fluo-8 calcium fluorescence, primary screen (AID 624125).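 Also: 0% = acetylcholine EC80 with DMSO and 100% = DMSO without agonist.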 As to conditions: CHO-hM4 cells, ACh EC80, Fluo-8 calcium fluorescence; at 3 µM; active compounds read high.
By inhibition is commonly meant the drop in the measured response relative to a control, in per cent. Turning to `CCc1nc2ccccc2c(=O)n1-c1cccc(OC)c1`, the inhibition is -8.12%. As to `CCOP(=O)(OCC)C(NC(=O)NC)C(N)=O` (stereo not given), the inhibition is 39% (active).

`CC(C)c1c(CN(C)C(C)Cc2ccccc2)n(C)n(-c2ccccc2)c1=O` (stereo not given): the inhibition was 66.1% (active). Consider `N#Cc1ccc(Cn2cc(C(=O)c3ccco3)c3ccccc32)cc1`, for which the inhibition is 0.92%. `N#CC1=C(N)Oc2c(c(=O)oc3ccccc23)C1c1ccccc1OC(=O)c1cccs1` (stereo not given): the inhibition is 5.46%. In the case of `CC1CCCN1CCC(C(N)=O)(c1ccccc1)c1ccccc1` (stereo not given), the inhibition is 99% (active). Regarding `CCCC(C)n1[nH]c(=O)c2c1NC(=O)CSC2c1ccc(OC)c(OC)c1` (stereo not given), the inhibition is -2%.

With `CC1CCCCN1Cc1cccnc1` (stereo not given), the inhibition is 3.46%. Regarding `Nc1ccc(C(=O)N/N=C2/CN3CCC2CC3)cc1`, the inhibition was -0.14%. The value for `O=C(NCC(c1cccnc1)N1CCN(c2ccccc2)CC1)Oc1ccccc1` (stereo not given) was -1.68%.

For `O=c1[nH]c2ccccc2n1C1CCN(C(c2ccnc3ccccc23)c2nnnn2Cc2ccccc2)CC1` (stereo not given), the inhibition is 22.4%. On to `CSCCC(c1nnnn1C(C)(C)C)N1CCC(n2c(=O)[nH]c3ccccc32)CC1` (stereo not given), for which the inhibition is 5.14%.

For the compound `O=C(Cc1ccccc1)N1CCN(C2CCCCCC2)CC1`, the inhibition is 0.63%.

As for `CCOP(=O)(OCC)C(NC(=O)c1ccc(C)cc1)C(Cl)(Cl)Cl` (stereo not given), the inhibition was 9.97%.

Take `CC1(C)Cc2c(C#N)c(N3CCNCC3)nc(-c3ccco3)c2CS1`: the inhibition is 5.55%. The same measure for `O=c1[nH]c2ccccc2n1C1CCN(C(c2ccccc2)c2nnnn2Cc2ccccc2)CC1` (stereo not given): 27.1% (active); for `CN(C)CCCN=Cc1c(O)n(Cc2ccco2)c(=O)[nH]c1=O`: 2.03%; for `CN(C)C(=O)Oc1cc(=O)n2c3c(cccc13)CCC2`: -4.4%.

Take `COC(=O)N(c1ccc(OC)cc1)P1(=S)OCCC(C)O1` (stereo not given): the inhibition was 1.76%. The value for `CN1CCN(/N=C/c2c[nH]c3ccccc23)CC1` was -1.55%. In the case of `Cc1nn(Cc2ccccc2Cl)c(Cl)c1C(=O)OC(C(=O)NC(N)=O)C(C)C` (stereo not given), the inhibition is 1.94%. The same measure for `CC(=O)N(C1=NCCCS1)c1ccccc1F`: -8.11%. The value for `C[C@]12CCCCC1=CC(=O)C1C2CC[C@@]2(C)C1C[C@@H](F)[C@@H]2O` (stereo not given in full) was -6.29%.

Regarding `COC(=O)C(O)(c1ccc(NC(=O)c2ccco2)c(OC)c1)C(F)(F)F` (stereo not given), the inhibition is 1.51%.

For the compound `Cc1ccc(N(C)C(=O)Oc2cccc3ccc(C)nc23)cc1`, the inhibition is 5.04%. The value for `COc1cc(-n2c(=S)[nH]c3ccc(C)cc3c2=O)c(Cl)cc1Cl` was 3.21%.

With `COc1cccc(CN2CCCC(C(=O)c3ccccc3SC)C2)c1O` (stereo not given), the inhibition is -1.14%. The value for `CCCC[N+]1(C)C2CC(OC(=O)C(CO)c3ccccc3)CC1C1OC12` (stereo not given) was 90.4% (active); that for `Cc1ccc(-n2c(O)c(C=NCC3CCCO3)c(=O)[nH]c2=O)c(C)c1` (stereo not given) was -11%. As to `CCOC(=O)C(O)(c1ccc(N)c(OC)c1)C(F)(F)F` (stereo not given), the inhibition is 1.32%. With `CCOP(=O)(OCC)C(NC(=O)c1ccc(OC)cc1)C(Cl)(Cl)Cl` (stereo not given), the inhibition was 3.05%. As to `CC[N+]1(C)CCCC(OC(=O)C(O)(c2ccccc2)c2ccccc2)C1` (stereo not given), the inhibition is 98.6% (active). On to `O=[N+]([O-])c1cnc2ccc3ccccc3c2c1`, for which the inhibition was 9.35%.

As to `CCCCCCCCCCCCn1ccc(=N)cc1`, the inhibition was 71.3% (active).

Take `COc1ccc(N=Cc2c(O)n(C)c(=O)[nH]c2=O)cc1`: the inhibition was 1.06%.
